Assay outcomes: PubChem BioAssay, Broad Institute
An excerpt weighted towards active compounds, which were near 6.7% of everything screened.
C diff HTS – blocks growth of Clostridium difficile; actives 0.25% (n = 86,000); Clostridium difficile clinical isolate growth, OD600, 24 h; hits give low values; growth activity, negative = inhibition, % at 16 µg/mL (by protocol);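 active = mean growth activity at or below -80% and every replicate also at or below -80%; inconclusive = mean at or below -80% but some replicate above -80%; inactive = mean growth activity above -80%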;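 note: 0% = DMSO wells and -100% = levofloxacin 16 µg/mL wells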
T cruzi growth-1 – T. cruzi proliferation inhibition | inhibition, % at 8.34 µM | T. cruzi beta-gal in NIH3T3, GalScreen luminescence, 90 h | actives 5.9% (n = 77,000);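 active = mean inhibition above about 93%, with at least 55% of replicates each passing it, limit read from the data, passing the limit was not always enough; inconclusive = only one of those two conditions holds; inactive = neither condition holds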
Pf Dd2 inh – blocks growth of Plasmodium falciparum Dd2 parasites | activity change, % at 10 µM | P. falciparum Dd2 growth, SYBR Green, 72 h; hits give low values | actives 2.3% (n = 94,000); in the data active = activity change below about -80%; inconclusive = no clear call, values can overlap the other calls
T cruzi growth-2 – Trypanosoma cruzi proliferation inhibition; shares compounds with T cruzi growth-1; T. cruzi beta-gal in NIH3T3, GalScreen luminescence, 90 h; inhibition, % at 8.35 µM; actives 72% (n = 5,600);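 active = mean replicate inhibition above about 95% and at least 55% of replicates individually reaching it, limit read from the data; inconclusive = only one of the two criteria is met; inactive = neither criterion is met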
T cruzi growth-3 – Trypanosoma cruzi proliferation inhibition; shares compounds with T cruzi growth-1; T. cruzi beta-gal in NIH3T3, GalScreen luminescence, 90 h; inhibition, % at 2.09 µM; actives 21% (n = 5,600);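 active = mean inhibition above about 95%, with at least 55% of replicates also reaching it, limit read from the data; inconclusive = meets just one of the two conditions; inactive = meets neither condition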;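 note: plate controls were neutral control median for no effect and positive control median for full effect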
NIH3T3 tox – NIH/3T3 (mouse) viability loss. shares compounds with T cruzi growth-1. NIH/3T3 viability, CellTiter-Glo ATP luminescence, 90 h. cytotoxicity (signal decrease), % at 8.35 µM. actives 14% (n = 5,600). AID 651742;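 active = mean signal decrease across replicates above about 35% based on untreated-well scatter, with enough replicates individually passing, limit read from the data; inconclusive = no rule stated though some were filed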;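 note: 0% = median of neutral control wells and 100% = median of positive control wells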
3T3 cytotox 2 – kills mouse NIH/3T3 fibroblasts; shares compounds with T cruzi growth-1; NIH/3T3 viability, CellTiter-Glo ATP luminescence, 90 h; inhibition, % at 24.9 µM; actives 56% (n = 5,600); AID 651744;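 active = mean loss of cell viability signal at or above a set limit, and enough replicates individually reaching it; inconclusive = meets only the mean limit or only the replicate share; inactive = meets neither condition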;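 note: 0% = median of neutral control wells and 100% = median of positive control wells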
An asterisk follows results filed as active; ? = inconclusive; . = no result given.

SMILES | C diff HTS | T cruzi growth-1 | Pf Dd2 inh | T cruzi growth-2 | T cruzi growth-3 | NIH3T3 tox | 3T3 cytotox 2
COCC(=O)NC[C@H]1N[C@H](CO)[C@H]1c1ccc(-c2ccccc2F)cc1 | -4 | 15 | 5 | . | . | . | .
Cc1ccc(-c2ccc3c(c2)O[C@@H](CN(C)C(=O)Nc2ccc(F)cc2)[C@@H](C)CN([C@H](C)CO)S3(=O)=O)cc1 | 4 | 122* | -7 | 108* | 89 | 55* | 45*
Cc1cccc(-c2ccc([C@@H]3[C@@H](CO)N4CCCCN(C(=O)c5ccc6c(c5)OCO6)C[C@@H]34)cc2)c1 | -4 | 55 | -11 | . | . | . | .
COc1ccc2c3c([nH]c2c1)[C@H](CO)N(C)CC31CCN(S(=O)(=O)c2cccc(F)c2)CC1 | 7 | . | -60 | . | . | . | .
C[C@@H]1CCCCO[C@@H](CN(C)S(=O)(=O)c2ccc(Cl)cc2)[C@H](C)CN([C@@H](C)CO)C(=O)c2cc(NS(=O)(=O)c3cccs3)ccc2O1 | -9 | 102* | . | 105* | 83 | 21 | -2
COc1cccc(C#Cc2cnc3c(c2)C(=O)N([C@H](C)CO)C[C@H](C)[C@@H](CN(C)C(=O)C2CCCCC2)O3)c1 | 28 | 101* | -87* | 110* | 39 | -4 | 103*
C[C@@H]1CCCCO[C@H](CN(C)C(=O)Nc2cccc3ccccc23)[C@H](C)CN([C@H](C)CO)C(=O)c2cc(NS(=O)(=O)c3ccc(F)cc3)ccc2O1 | 2 | 105* | -84* | 106* | 73 | 9 | 5
C[C@@H]1CN([C@H](C)CO)C(=O)c2cc(NC(=O)c3ccncc3)ccc2O[C@@H]1CN(C)Cc1ccc(C(=O)Nc2ccccc2N)cc1 | . | 105 | -61 | . | . | . | .
CC(C)NC(=O)Nc1ccc2c(c1)C(=O)N([C@H](C)CO)C[C@H](C)[C@@H](CN(C)C(=O)Nc1ccc(C(F)(F)F)cc1)OCCCC[C@@H](C)O2 | -1 | 46 | -12 | . | . | . | .
C[C@H](O)C#Cc1ccc2c(c1)O[C@@H](CN(C)C(=O)CN(C)C)[C@@H](C)CN([C@@H](C)CO)S2(=O)=O | 2 | 11 | 3 | . | . | . | .
C[C@@H]1CCCCO[C@H](CN(C)C(=O)Nc2ccc(C(F)(F)F)cc2)[C@H](C)CN([C@H](C)CO)C(=O)c2cc(NS(=O)(=O)c3ccc(F)cc3)ccc2O1 | 7 | 84 | -41 | . | . | . | .
O=C(C[C@@H]1C[C@@H]2c3cc(NC(=O)CC4CC4)ccc3O[C@@H]2[C@@H](CO)O1)NCc1cccnc1 | 1 | 100* | 18 | 113* | -27 | -7 | -11
Cc1noc(C)c1NC(=O)N1C[C@@H](O)COC[C@H]2O[C@H](CC(=O)NCC3CC3)CC[C@@H]21 | -1 | 101* | . | 36 | 31 | -11 | -14
C[C@H](CO)N1C[C@H](C)[C@@H](CN(C)S(=O)(=O)c2ccc(Cl)cc2)OCCCC[C@H](C)Oc2ccc(NC(=O)NC3CCCCC3)cc2C1=O | -1 | 106* | . | 109* | 75 | -10 | 0
COc1ccccc1NC(=O)N1C[C@@H]2[C@H](c3ccccc31)[C@H](CO)N2C(=O)C1CCCC1 | 2 | 6 | -18 | . | . | . | .
C[C@H](O)C#Cc1cnc2c(c1)C(=O)N([C@H](C)CO)C[C@H](C)[C@@H](CN(C)C(=O)CN1CCOCC1)O2 | -3 | 86 | 55 | . | . | . | .
C[C@@H]1CCCCO[C@@H](CN(C)C(=O)NC2CCCCC2)[C@H](C)CN([C@@H](C)CO)C(=O)c2cc(NC(=O)Nc3cccc4ccccc34)ccc2O1 | -7 | 82 | -31 | . | . | . | .
CCS(=O)(=O)Nc1ccc2c(c1)C(=O)N(C)[C@@H]1CC[C@@H](CC(=O)N[C@@H]3CCN(Cc4ccccc4)C3)O[C@@H]1CO2 | . | 27 | . | . | . | . | .
C[C@H](CO)N1C[C@H](C)[C@H](CN(C)Cc2ccc(C(=O)Nc3ccccc3N)cc2)Oc2ccc(NC(=O)c3ccncc3)cc2CC1=O | 0 | 74 | -49 | . | . | . | .
CCCNC(=O)N1CC2(CN(C)C2)c2c(n(C)c3cc(OC)ccc23)[C@@H]1CO | -5 | . | 17 | . | . | . | .
CCCC(=O)Nc1ccc2c(c1)C(=O)N(C)C[C@@H](OC)[C@H](C)CN(CC1CCCC1)[C@@H](C)CO2 | . | 0 | 3 | . | . | . | .
